Molecules are shown by their SMILES. Out of some 340,000 compounds screened, about 800 (0.24%) were called active. The entries come from a sample that favours actives as a whole. Unmarked numbers belong to inactive results.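 How the source made its calls: active means activation above the mean over all tested compounds plus 3 SD (cut at about 30% in these data); inactive means the rest.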

This experiment deals with Troponin I, cardiac muscle (Homo sapiens) + Troponin T, cardiac muscle (Homo sapiens) + Troponin C, slow skeletal and cardiac muscles (Homo sapiens) (UniProt P19429+P45379+P63316). In words: cardiac RTF calcium sensitivity activators, primary screen, biochemical, IANBD-TnC fluorescence, EC20 calcium (AID 493008).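 Further: rise in fluorescence read as greater calcium sensitivity of cardiac thin filaments.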 To be noted: IANBD-labeled TnC RTF fluorescence at EC20 calcium; at 7.2 µM; stronger effect = higher value; 0% EC20 calcium, 100% full calcium.
Turning to `CCOC(=O)c1cc2n(c1N)-c1ccccc1C2=O`, the activation is 40.9% (active).
Regarding `N#C/C=C(/c1ccc(F)cc1)N1CCOCC1`, the activation is 0.45%.
The figure for `O=C(CSc1nnc(C2CC2)n1Cc1ccccc1)Nc1cccnc1Cl` is 1.37%; for `CC1=C(C(N)=O)C(c2ccc(Br)cc2)n2ncnc2N1` (configuration not stated) it is -0.09%.
The figure for `COc1ccc(N2CCN(S(=O)(=O)c3ccc4c(c3)NC(=O)C(C)C(=O)N4)CC2)cc1` (configuration not stated) is -1.46%; for `O=C(NC(=O)N1CCOCC1)c1ccccc1` it is -4.59%.
In the case of `N#C/C(=C\C1=C(N2CCOCC2)C(=C\c2ccccc2)/CC1)C(=O)Nc1ccccc1F`, the activation was 11.9%.
As for `COc1ccc(CNCCCNCc2ccc(OC)c(OC)c2)cc1OC`, the activation was 0.94%.
The figure for `CCOC(=O)N1CCC(c2cc(=O)n(-c3ccccc3)[nH]2)CC1` is 2.7%; for `COc1ccc(N(C(=O)CNC(=O)c2ccco2)C(C(=O)NCC2CCCO2)c2ccccc2)cc1Cl` (configuration not stated) it is -5.45%.
The figure for `C=CCC[C@@H](Cc1ccc(F)cc1)C(=O)OC[C@H](Cc1c[nH]c2ccccc12)NC(=O)[C@@H](CC=C)CC(=O)N(CCO)Cc1ccccc1` is -0.54%; for `COc1ncnc2c1N=C1CC(C)(C)CC(N)=C1S2` it is 30.1% (active); for `COc1ccccc1-n1nnnc1S(=O)(=O)Cc1ccc(Cl)cc1` it is -4.59%.
The figure for `CCCCNC(=O)C(C)N(CCN(C)C)C(=O)CCCCCN1C(=O)NC(c2ccc(Cl)cc2)C(C(=O)OCc2ccccc2)=C1C` (configuration not stated) is -4%.
On to `O=C(C[n+]1cc(Br)cc2ccccc21)c1ccc(F)cc1`, for which the activation is -1.35%.
As to `CN(C)S(=O)(=O)c1cc(NC(=O)CN2C(=O)NC3(CCCc4ccccc43)C2=O)ccc1Cl` (configuration not stated), the activation is 5.19%.
The figure for `Cc1cccc(N=Nc2c(O)[nH]c3ccc(F)cc23)c1` is 31.3% (active).
For `Cc1ccc2[nH]c(=O)c(-c3nc4c(C)cccn4c3NCc3ccco3)cc2c1` the value was -3.25%; for `CN(C)C(CNC(=O)c1ccc(S(=O)(=O)NCc2ccco2)cc1)c1ccccc1` (configuration not stated), -0.95%; for `COc1cc(C(=O)N2C(=O)c3cccc(N)c3C2=O)cc(OC)c1OC`, -5.72%.
The figure for `CC1CCN(C(=O)Cn2nnnc2CN2CCOCC2)CC1` is -3.91%.
Take `CC(C)c1nnc(NC(=O)CCC(=O)N2CCN(c3cccc(Cl)c3)CC2)s1`: the activation is -4.73%.
For `O=C(CSc1ncccn1)N1CCCC1` the value was 4.22%; for `Cc1cc(OC(C)C(=O)NC2CC(C)(C)NC(C)(C)C2)c2c(C)cc(=O)oc2c1` (configuration not stated), -6.45%.
Regarding `Cn1cccc1C(=O)N1CCc2ccccc2C1`, the activation is 1.33%.
Turning to `CCOC(=O)CC(NC(=O)C1c2ccccc2Oc2ccccc21)c1ccc(C)cc1` (configuration not stated), the activation is 4.5%.
For `CCOC(=O)c1ccc(N=C2SC(C(=O)NC)CC(=O)N2CCc2ccccc2)cc1` (configuration not stated) the value was 2.1%.
With `Cc1nn(-c2ncccn2)c2c1C(=O)CC(C)(C)C2Br` (configuration not stated), the activation was 1.48%.
The figure for `CC1CN(Cc2ccccc2)C(=S)NC1=O` (configuration not stated) is -1.27%; for `CCC1CCCCN1C(=O)Nc1cccc(NC(=O)N2CCCCC2CC)c1` (configuration not stated) it is -3.65%; for `O=c1ccc(S(=O)(=O)N2CCCC2)cn1Cc1nc(-c2ccccc2)no1` it is -2.09%.
The figure for `CN(c1ccccc1)S(=O)(=O)c1ccc(NC(=O)COc2ccccc2)cc1` is 0.63%; for `OC1CN=C2Sc3ccccc3N2C1` (configuration not stated) it is -0.74%; for `CCCCCNC(=O)C1c2ccccc2Oc2ccccc21` it is 4.69%.
Regarding `O=C1c2cccc3c([N+](=O)[O-])ccc(c23)C(=O)N1CC1CCCO1` (configuration not stated), the activation was 9.63%.
Take `CCCc1ccc(OCC(O)CN2CCN(CCO)CC2)cc1` (configuration not stated): the activation was -4.14%.
The figure for `CCCN(CCC)S(=O)(=O)c1ccc(C(=O)N2CC3CCC(CC3)C2)cc1` is -0.05%.
For `C=CCC(C(=O)c1ccccc1)[N+](C)(C)CC=C` (configuration not stated) the value was -2.42%; for `CCCC1OC23CCCCC2C(C#N)(C#N)C1(C#N)C(=N)O3` (configuration not stated), 35% (active).
With `Cc1ccccc1NC(=O)CCNS(=O)(=O)c1ccc2[nH]c(=O)oc2c1`, the activation is -6.99%.
For `O=C(COC(=O)Cn1cnc2ccccc21)Nc1cccc2c1C(=O)c1ccccc1C2=O` the value was 45.7% (active).
For `COc1ccc(OC)c(NC(=O)c2ccc3c(c2)C(=O)N(c2ccc(OC(C)=O)cc2)C3=O)c1` the value was 1.02%; for `O=C(N1CCOCC1)N1CCOCC1`, 0.83%; for `S=C(Nc1ccc2c(c1)OCO2)N1CCCC1`, 8.04%.
For `C/C(N)=C(/C#N)C(=O)COC(=O)C1=NN(c2ccccc2)C(=O)CC1` the value was 1.28%; for `O=C(O)/C=C/c1ccc(OCCCF)cc1`, -2.79%; for `CNc1nc2c(C)cccn2c(=O)c1C=Nc1ccc(OC)cc1`, -1.57%.
Consider `O=C(c1c(Cl)nc2sccn12)N1CCCc2ccccc21`, for which the activation is -2.79%.
Take `COc1cccc(NS(=O)(=O)c2ccc3[nH]cc(C(=O)NCCCOC(C)C)c(=O)c3c2)c1`: the activation is 1.55%.
`O=C(/C=C/c1ccc2c(c1)OCCO2)c1ccc(O)cc1`: the activation is -0.07%.
For `Cc1ccc(N(Cc2cc(=O)[nH]c3ccccc23)C(=O)CCl)cc1` the value was -2.09%; for `O=C(c1cc(-c2ccc(O)cc2)on1)N1CCCc2ccccc21`, 6.06%; for `O=C(CCN1C(=O)[C@@H]2Cc3ccccc3CN2C1=O)NCCc1ccccc1`, -2.53%.
For `COc1ccc(C23NCCN2C(=O)c2ccccc23)cc1` (configuration not stated) the value was -1.61%.
For `O=C(NCCc1c[nH]c2ccccc12)C1CCN(Cc2ccc(Br)cc2)CC1` the value was -15.1%; for `CCOC(=O)c1c(NC(=O)C2CC=CCC2C(=O)O)sc(C)c1CC` (configuration not stated), 1.94%; for `NS(=O)(=O)c1ccc(NC(=O)COC(=O)c2c3c(nc4ccccc24)/C(=C\c2ccc4c(c2)OCO4)CCC3)cc1`, 4.91%.
As for `O=C(/C=C(O)/C=C/c1ccc(O)cc1)/C=C/c1ccc(O)cc1`, the activation was 40.2% (active).
The figure for `CC(C)OC(=O)C(C#N)c1nc2ccccc2nc1N1CCN(Cc2ccccc2)CC1` (configuration not stated) is -2.43%.
Consider `C=CCOc1ccc(/C=C2\SC(=S)N(CCC(=O)O)C2=O)cc1`, for which the activation was 1.79%.
The figure for `CCCN(CCC)c1nc2c(C)cccn2c(=O)c1/C=C1/SC(=S)N(Cc2ccco2)C1=O` is 34% (active); for `C=CC[C@H](CC(=O)NCCO)C(=O)N[C@@H](COC(=O)[C@@H](CC=C)Cc1ccc(F)cc1)Cc1c[nH]c2ccccc12` it is 2.33%.
`CCN1CC=C2C(C#N)=C(N)C(C#N)(C#N)[C@H](c3ccoc3)[C@H]2C1`: the activation was 62% (active).
Take `Brc1ccc(C2=CC(c3ccco3)n3ncnc3N2)cc1` (configuration not stated): the activation was 245% (active).
The figure for `CCN(CC)CCn1c2ccc(Cl)cc2c2nc(C)sc21` is 1.89%; for `N#C/C(=C\c1ccc(N2CCOCC2)o1)C(=O)N1CCOCC1` it is 114% (active).
For `O=C(CCC(=O)N1CCCC1)Nc1ccc([N+](=O)[O-])cc1`, the activation is -1.36%.
Turning to `CCOc1ccc(-n2cnnn2)cc1S(=O)(=O)N1CCC(C)CC1C` (configuration not stated), the activation is -1.75%.
The figure for `Nc1c(C(=O)c2cccs2)sc2nsc(SCCN3CCCCC3)c12` is 30.6% (active).
For `CCCC(O)(CCC)C(=O)NN(C(=O)CCl)c1cccc(C)c1` the value was -2.77%; for `CC1CCCN(CCCNC(=O)CN2C(=O)COc3ccc(S(=O)(=O)N4CCOCC4)cc32)C1` (configuration not stated), -3.28%.
`O=S(=O)(Cc1nnnn1-c1ccc(Br)cc1)c1ccc(F)cc1`: the activation is 1.13%.
On to `O=C(COC(=O)c1ccc(S(=O)(=O)Nc2ccccc2)cc1)NCC1CCCO1` (configuration not stated), for which the activation is -3.25%.
The figure for `CCCc1cc(=O)[nH]c(SCC(=O)Nc2ccc(S(=O)(=O)N3CCCC3)cc2)n1` is -0.74%.
For `COc1ccc([N+](=O)[O-])cc1NC(=O)CC1SC(=Nc2cccc(C)c2C)N(/N=C(\C)c2ccc(C)cc2)C1=O` (configuration not stated) the value was -1.84%; for `Cc1cc(F)ccc1N1CCC(N2CCN(C)C(CCO)C2)CC1` (configuration not stated), 0.01%; for `Oc1[nH]c2ccccc2c1N=Nc1c(F)c(F)c(F)c(F)c1F`, 3.02%.
The figure for `CC1(C)OC(=O)C(=CSc2ccc(C(C)(C)C)cc2)C(=O)O1` is -0.02%.
For the compound `COc1ccccc1C(=O)Nc1nc2nc(-c3ccccc3)cc(=O)n2[nH]1`, the activation is 5.39%.
Turning to `Cc1nc(N=C(N)N)nc2c(C)cccc12`, the activation was -2.23%.
The figure for `Cc1cccc2cc3c(N)c(C(=O)N4CCCc5ccccc54)sc3nc12` is 44.8% (active); for `COc1ccc(C2C(C#N)=C(N)Oc3cc(N)ccc32)cc1OC` (configuration not stated) it is 2.36%; for `Oc1ccc2ccc3cccc[n+]3c2c1` it is 720% (active).
For `CC(C)CC(CCc1ccccc1)OS(N)(=O)=O` (configuration not stated) the value was -4.63%; for `CCn1cc(C(=O)N2CC=C(c3ccccc3)CC2)c(=O)c2ccc(C)nc21`, -3.54%; for `COc1ccc(OC)c(Cc2cnc3nc(N)nc(N)c3c2C)c1`, 0.81%.
The figure for `COc1ccc(CNCCCO)cc1OC` is 2.52%; for `Cc1ncoc1C(=O)NCCC(c1ccccc1)c1ccccc1` it is 1.32%; for `CCOc1ccc(OCC(=O)OC(C)C(=O)NC2CCCCC2C)cc1` (configuration not stated) it is 0.95%.
Regarding `CC1CCCN(CC(O)COc2ccc3c(c2)OCO3)C1` (configuration not stated), the activation was -0.7%.
For `O=C(N/N=C/C=C/c1ccco1)c1cccs1` the value was 1.5%.
The figure for `Cn1c(=O)c(=O)n(C)c2cc(S(=O)(=O)NCCN3CCN(c4ccccc4F)CC3)ccc21` is -1%.

The record behind these values is PubChem BioAssay AID493008 (The Scripps Research Institute Molecular Screening Center, 2010).
